Data published in PubChem BioAssay AID504329 (Southern Research Specialized Biocontainment Screening …, 2011).
In all, about 340,000 compounds went through this assay and about 1,000 (0.29%) were called active. Not all results are given here. Potency and affinity values are given separately. Values without a mark were called inactive. No stated cut-off is given here; in the data, inconclusive means inhibition above about 27% without an active follow-up result; inactive means below that.

assay: H1N1 influenza NS1A inhibitors, functional cell based assay (AID 504329); conditions: percent inhibition, at 12.5 µM, active compounds read high

Compound | inhibition [%]
Cc1ccc(CNc2nc3ccccc3n2C)cc1 | -2.51
CN(C)c1ccc(N=Nc2nc3ccccc3n2C)cc1 | -12.4
Cn1c(N=Nc2ccccc2)nc2ccccc21 | 3.98
Cc1ccc(NCc2nc3ccccc3n2C)c(C)c1 | 1.58
C=CCn1c(C(O)c2ccccc2)nc2ccccc21 (stereo not drawn) | -2.4
COC(=O)c1ccccc1NC(=O)c1cccc(NC(=O)C(C)C)c1 | -5.47
Cc1ccc(Cl)c2c1NC(=O)C2(O)CC(=O)c1ccccc1O (stereo not drawn) | 1.71
Cc1nn(Cc2ccc(F)cc2)c(Cl)c1/C=N/NC(=O)c1cccnc1 | 3.93
CCCCNC(=O)C1CCCN1S(=O)(=O)c1cccc2nsnc12 (stereo not drawn) | -12.3
O=c1c2c(-c3ccccc3)csc2ncn1/N=C/c1c2ccccc2cc2ccccc12 | 5.97
CN(C)c1ccc(C=Nc2ccc(N(C)C)cc2)cc1 | 26.9
Cc1ccc(C=Nc2ccc(N(C)C)cc2)o1 | 22.3
CN1C(C(=O)NCCc2cccs2)CC2Cn3c(nc4cc5ccccc5cc43)C21 (stereo not drawn) | 1.77
CSc1cccc(CN2CCN(CCc3ccccc3)C(CCO)C2)c1 (stereo not drawn) | -1.46
O=C(c1ccco1)N1CCN(CCCCN2C(=O)c3ccccc3C2=O)CC1 | -6.16
O=C(c1ccco1)N1CCN(C2=NS(=O)(=O)c3ccccc32)CC1 | -26.1
CN(CCO)c1cc(N2CCN(C(=O)c3ccco3)CC2)c2nonc2c1[N+](=O)[O-] | -1.02
O=C(c1cc(-c2ccccc2Cl)on1)N1CCN(C(=O)c2ccco2)CC1 | 9.97
COc1ccc(C)cc1-n1nnnc1SCc1csc(C)n1 | -0.01
O=C(Cc1ccc2c(c1)OCCO2)Nc1cc(C(F)(F)F)ccc1N1CCOCC1 | -15.4
O=C(CC(O)(CC(=O)OCc1ccccc1)C(=O)OCc1ccccc1)OCc1ccccc1 | 10.3
O=C1/C(=C\c2cccc(O)c2O)SC(=S)N1Cc1ccccc1 | 11.5
O=C1/C(=C/c2ccc(O)c([N+](=O)[O-])c2)SC(=S)N1Cc1ccccc1 | 8.28
O=C(c1ccncc1)C12CN3CN(CN(C3)C1)C2 | -2.7
COc1cc(/C=N\NC(=O)CN2CCOCC2)ccc1OCC(=O)Nc1ccc(C)c(C)c1 | 0.68
C/C(=N\N1CCN(Cc2ccc(Cl)cc2)CC1)c1ccc([N+](=O)[O-])cc1 | 1.56
CC(O)(Cc1ccccn1)Cc1ccccn1 | 3.66

Compound | inhibition [%]
CC(c1ccccn1)C(C)(O)C(C)c1ccccn1 (stereo not drawn) | -2.07
COc1ccccc1N1CCN(Cc2cccc(OC)c2O)CC1 | 0.66
COc1ccccc1N1CCN(Cc2ccc(OC)c(OC)c2OC)CC1 | 0.22
COc1ccccc1N1CCN(Cc2cc3c(cc2Br)OCCO3)CC1 | 3.4
COc1ccccc1N1CCN(Cc2cccc(OC)c2OC)CC1 | -12
Cc1onc(COc2ccccc2O)c1Br | -2.44
Cc1cccc(NC(=O)C2CCCN(S(=O)(=O)c3ccc4[nH]c(=O)ccc4c3)C2)n1 (stereo not drawn) | 5.77
CC(C)C(NC(=O)c1ccc(C(C)(C)C)cc1)C(=O)NC1=NCCS1 (stereo not drawn) | 8.12
c1cncc(-c2cnc3ccccc3c2)c1 | -4.39
Oc1cncc(-c2cccnc2)c1 | -6.57
c1cc(-c2ccncc2)ccn1 | -1.52
CN(C)c1ccc(-c2cc(O)c3ncccc3c2)cc1 | 21.2
CC1(c2nnc(-c3ccc(Cl)cc3)o2)CC(c2c(Cl)cccc2Cl)=NO1 (stereo not drawn) | -2.35
Cc1ccc(NC(=S)NCc2ccccc2)c(C)c1 | -7.15
O=C(Cc1ccccc1)Nc1cc(C(=O)c2ccccc2)ccc1N1CCOCC1 | -3.63
COc1ccc(C(=O)NCCNc2nc3ccc(C)cc3cc2C#N)cc1 | -6.86
CN(CC1CCCN(CCc2ccc(Cl)cc2)C1)C(=O)CC(F)(F)F (stereo not drawn) | -8.18
Cc1ccc(CNC(=O)C2CCC(=O)N(CCc3ccc(Cl)cc3)C2)s1 (stereo not drawn) | -10
COc1ccc(C(=O)NC(C)CCCC(C)(C)O)cc1OC1CCN(C(C)=O)CC1 (stereo not drawn) | -0.26
Clc1ccc(-c2noc(COc3ccccc3)n2)cc1 | -0.74
C/C(=N/NC(=O)CNC(=O)c1ccccn1)c1ccc([N+](=O)[O-])cc1 | -5.71
C/C(=N\NC(=O)C(c1ccccc1)c1ccccc1)c1ccccn1 | -11.5
CCOc1ccc(C(=O)NCCN2CCCCC2)c(OCC)c1 | -19.7
Cc1ccc(NC(=O)CN(C)C(=O)c2ccc(NS(=O)(=O)c3ccc4[nH]c(=O)[nH]c4c3)cc2)cc1 | 2.9
O=C(COC(=O)C12CC3CC(CC(O)(C3)C1)C2)NC(=O)NCc1ccco1 | -3.4
O=c1[nH]c(=S)[nH]c2scc(-c3ccc(Br)cc3)c12 | -20.7
